Reference: ChEMBL document CHEMBL3988442, “University of Dundee, Small-Polar-MMV Screening Library” (2021)
Out of some 48,000 compounds screened, about 13,000 (27%) showed an effect of 50% or more. This is one part of the list.

System: Wolbachia pipientis
Assay: Anti-Wolbachia Cell-Based Screen
Type: functional
Design: scale not given: in the data most compounds retested in dose-response had high values
Conditions: 5 µM

Structure (SMILES) | Percent Effect
Cc1ccsc1C(=O)Nc1ccc(N2CCC(O)CC2)c(C#N)c1 | -13.01%
Nc1cc(-c2nccnc2N2CCCC2)c2cc[nH]c2n1 | 67.22%
CCNc1ncc(C(=O)NCC2OCCc3ccccc32)cn1 (stereo unspecified) | -9.42%
CC(C)(C)c1cc(NC(=O)CN2CCCC(Cn3cncn3)C2)on1 (stereo unspecified) | 1.148%
CN(Cc1nc(-c2ccco2)no1)C1CCCN(c2cccnn2)C1 (stereo unspecified) | 4.985%
Cc1ccc(N2CCN(C(=O)C(O)c3cccc(Cl)c3)CC2=O)cc1 (stereo unspecified) | -0.06478%
COC(=O)c1sccc1S(=O)(=O)N1CCC(Oc2ncccc2Cl)CC1 | 25.07%
COc1cccc(CNC(C)c2ccc(-n3ccnc3)cc2)c1OC.Cl (stereo unspecified) | 1.707%
COc1ccccc1CCNC(=O)N1CCC(n2cncn2)CC1 | 106.2%
Cc1cnn(-c2ccc(S(=O)(=O)N(C)CC(F)F)cc2F)c1 | 2.178%
Cc1cc(CNCC2(O)CCOCC2)ccc1F | -13.16%
Cl.O=C(c1ccccc1)N1CCC2(CC1)CNc1c(F)cccc12 | 97.7%
O=C(NCCn1cnc(C2CCCC2)cc1=O)c1ccc(=O)[nH]n1 | -1.303%
CNS(=O)(=O)Cc1ccccc1CNc1ccc(C#N)cn1 | 4.345%
CC(C)(C)NC(=O)N1CCC(NC(=O)Cc2cccnc2)CC1 | -14.05%
CCN(CC)C(=O)CN(C)Cc1nc2c(cnn2C)c(=O)[nH]1 | 2.851%
Cc1noc(-c2ccc(N(C)Cc3nccs3)nc2)n1 | -5.626%
CN(C)CC(=O)N1C[C@@H]2CC[C@H](Oc3ccccc3Cl)[C@@H]2C1 | -7.066%
Cc1nccn1CCCN1CCCC(c2nccn2CC2CCC2)C1 (stereo unspecified) | 94.54%
Cc1ncsc1C(=O)N(Cc1cccnc1)C1CC1 | 11.29%
O=C(N1CCCO1)[C@@]12CCO[C@@H]1CCN(Cc1ccccc1)C2.O=C(O)C(F)(F)F | -18.43%
O=C(CN1CCOC(Cn2cncn2)C1)NC(C1CC1)C1CC1 (stereo unspecified) | -5.3%
CCC(C)N(Cc1cccnc1)Cc1ccc2c(c1)OCCO2 (stereo unspecified) | 9.848%
N#Cc1ccccc1CN1CCCCC1Cn1cncn1 (stereo unspecified) | 7.073%
CCc1ccc(C(=O)O)cc1S(=O)(=O)Nc1ccc(F)c(C#N)c1 | 3.443%
O=C(NCC(O)CN1CCc2ccccc2C1)Nc1cccnc1 (stereo unspecified) | 1.395%

Structure (SMILES) | Percent Effect
CN(CC(=O)NCC(CCO)c1ccccc1)C(=O)OC(C)(C)C (stereo unspecified) | 2.407%
COCCCN(Cc1cc(O)nc2ccccc12)C(=O)NC(C)C | 116.8%
COc1ncccc1C(=O)N1CCCC1c1c(C)nn(C)c1Cl (stereo unspecified) | 89.91%
Cc1ccc(N2CCCC(NCc3ccc(-n4ccnc4)cc3)C2)nn1 (stereo unspecified) | 9.457%
COc1cc(N2CCc3ncnc(-c4cnn(C)c4)c3CC2)ncn1 | -4.032%
Cn1cccc1C(=O)NC[C@H]1C[C@@H]2CN(C(=O)c3ccno3)C[C@H]2O1 | 1.866%
Cc1nc(C(C)C)sc1C(=O)N(C)CCCc1cnn(C)c1 | -1.065%
CCc1n[nH]c(C2CN(C(=O)c3cscn3)CCO2)n1 (stereo unspecified) | 131.5%
Cc1ccc2oc(N3CCN(CC(=O)NC(C)C)CC3)nc2c1 | 0.7244%
CN1CC2(CCN(C(=O)Cc3ccccn3)CC2)OCC1=O.O=C(O)C(F)(F)F | 23.75%
Cc1ccc(CNC(=O)C2CCCCN2C(=O)OC(C)(C)C)cn1 (stereo unspecified) | 1.092%
CC(C)NC(=O)[C@@H]1CN(C)C[C@]12COc1ccc(F)cc1C2=O | 126.3%
Cc1ccc(CN2CC[C@@H]3O[C@@H](C(=O)N4CCN(C)CC4)C[C@@H]32)cc1.O=C(O)C(F)(F)F.O=C(O)C(F)(F)F | 117.4%
COc1cccc(C(=O)N2CCC3(CCC(=O)N(C(C)C)C3)CC2)c1C | -8.72%
Cc1nc2c(c(N3CCC(CN4CCCC4=O)CC3)n1)CCNCC2 | -1.611%
CC(C)CN1CCC(NC(=O)NCCC(=O)NCc2ccccc2)CC1 | -0.3399%
CC1c2ncc(Cn3cccn3)n2CCN1S(=O)(=O)C1CC1 (stereo unspecified) | 92.87%
COc1ccc(-c2nccn2CCN2CCCCC2)c(OC)c1OC | -1.363%
CN(C)Cc1cc(C2CCCCN2S(=O)(=O)c2cccc(Cl)c2)nn1C.Cl (stereo unspecified) | 167.4%
Cc1nnc(CN(C)Cc2ccc(C(=O)Nc3sccc3C#N)cc2)o1 | 8.936%
Cc1ncc2c(n1)CN(Cc1nc(-c3ccsc3)oc1C)CC2 | 102.9%
CNc1cncc(C2CCCN2C(=O)c2ccc3oc(C)cc3c2)n1 (stereo unspecified) | 6.468%
O=C1NC[C@@]2(C(=O)O)CN(Cc3ccc(Oc4ccccc4)cc3)C[C@@H]12 | 22.58%
COc1ccc(CN2C[C@@H](CN(C)C)[C@@H](CO)C2)c(Cl)c1OC | -2.231%
CCCN(CC(=O)OC)C(=O)c1sc(C)nc1C | 1.933%
COc1cc(OC)c(CNC(=O)NCC(=O)N2CCCC2)c(OC)c1 | 0.1885%

Structure (SMILES) | Percent Effect
O=C(NCC1CCS(=O)(=O)C1)c1sccc1-c1ccc(F)cc1 (stereo unspecified) | -6.4%
CCc1nnc2n1CCN(C(=O)c1ccc3c(c1)NC(=O)CO3)C2 | -1.668%
CC(OCC1CC1)C(=O)N1CCCN(Cc2nccn2C)CC1 (stereo unspecified) | 15.71%
COc1ccccc1N1CCN(CC[C@H](O)c2ccccc2)CC1=O | -5.081%
Cc1noc(C)c1CN1CCc2ncnc(-c3cccnc3)c2CC1.O=C(O)C(F)(F)F.O=C(O)C(F)(F)F | 104.6%
c1cc(-c2nnc([C@H]3CCNC3)o2)ccn1 | -9.06%
COc1cccc(Nc2nc(C3CCCNC3)c3sc(C)c(C)n23)c1.Cl (stereo unspecified) | 119.3%
Cc1cc(CNC(=O)Nc2cc(F)cc(N3CCCC3)c2)no1 | -57.71%
CN(C)C(=O)N1CCc2c(nnn2C)C1COCC1CC1 (stereo unspecified) | -5.702%
Cc1cc(C)nc(N2CCC(C(=O)Nc3ccc(C(C)C)cc3)CC2)n1 | 135.6%
Cc1nc(CNC(=O)NC2CCN(c3ncccc3Cl)C2)oc1C (stereo unspecified) | -13.94%
COc1c(C2CCCN2c2ncnc3c2cnn3C)c(C)nn1C (stereo unspecified) | -11.95%
Cc1cc(C)c2nc(C)c(C(=O)N3CCC(N4CCCC4)CC3)cc2c1 | 84.44%
CCc1noc(CN(C)C2CCN(c3sccc3C#N)C2=O)n1 (stereo unspecified) | 0.9243%
c1cncc(COCC2CN(Cc3ccco3)Cc3nccn3C2)c1 (stereo unspecified) | 6.885%
O=C(O)C(F)(F)F.O=C(c1ccsc1)N1CCc2onc(COc3ccccn3)c2C1 | -81.7%
Cc1ccc(OC2(C(=O)O)CCN(C/C=C/c3ccco3)CC2)c(C)n1 | -5.357%
O=C(CNC(=O)c1c[nH]c2ccccc12)NCCCn1ccnc1 | 13.72%
CN1CCC/C1=N\S(=O)(=O)c1ccc(NC(=O)Cc2cccs2)cc1 | 91.75%
Cc1c[nH]c(C2COCCN2C(=O)CCc2c(C)n[nH]c2C)n1 (stereo unspecified) | 111%
CN(CC(=O)NC(C)(C)C)C(=O)c1cccn1CCc1ccccc1 | 4.312%
CC(C)C(=O)N1CCC(c2nc3ccccn3c2NC(C)(C)C)CC1 | 120.3%
Cc1ncsc1CCC(=O)N1CCCC1c1cccnc1 (stereo unspecified) | -20.99%
CN1C(=O)CCCC12CCCN(C(=O)c1ccoc1)C2 (stereo unspecified) | 102.5%
c1ccc(CN2CCC(NCCc3ccc4c(c3)CCO4)CC2)nc1 | 2.392%
O=C(NC(c1ccc(Cl)cc1)C(F)(F)F)c1nc(=O)[nH][nH]1 (stereo unspecified) | -8.616%

Structure (SMILES) | Percent Effect
CC(=O)N1CCOC(Cc2cccc(C(F)(F)F)c2)C1 (stereo unspecified) | -10.28%
Cc1nc(CNC(=O)NC2CCCN(c3ncccn3)C2)cs1 (stereo unspecified) | 115.1%
Cc1ccc(-n2ncc(C(=O)N(C)C3CCN(C)CC3)c2N)cc1C | 137.5%
Cc1cccc(CN2CCC3(CC2)CC(Oc2cccnc2)C3)n1.O=C(O)C(F)(F)F.O=C(O)C(F)(F)F | -6.69%
CN(C)c1ccc(-c2nnc([C@H]3CCN(C4CCCCC4)C3)o2)cc1 | -10.19%
CC(NCc1ccc(-c2ccc(Cl)cc2)o1)c1nnc2n1CCC2 (stereo unspecified) | -12.12%
CNC(=O)N1Cc2cc(F)ccc2C2(CCN(C)CC2)C1.Cl | 3.324%
O=C(NCC1CCCO1)c1csc(Cc2ccccc2)n1 (stereo unspecified) | -0.1841%
O=C(O)[C@@H]1CCN(C(=O)Cc2ccccn2)[C@@H]1c1ccc(F)cc1 | 124%
CCOc1ccc(CN(CCOC)c2nc(C)nc3oc(C)nc23)cc1 | -12.59%
CN(C)C(=O)c1cccc(CCNS(C)(=O)=O)c1 | -0.05313%
CN(C)C(=O)CO[C@H]1CO[C@@]2(CCN(S(C)(=O)=O)C2)C1 | -10.41%
Cc1ccc(N2CCCC(NCc3sccc3C)C2)nn1 (stereo unspecified) | 101%
Cc1noc(C)c1CCCNC(=O)C1CCN(C(=O)C2CC2)CC1 | 11.33%
CCOc1ccnc(NCc2nc(C)cc(C(F)(F)F)n2)n1 | -1.038%
O=C(C1CCOCC1)N1CCc2ncnc(-c3ccccc3)c2CC1 | -2.988%
CCC(C)(NCC(=O)N(c1ccccc1)C(C)C)c1nc(C)cs1 (stereo unspecified) | -6.604%
CCc1nc(C2CCCN2C(=O)c2ccc3c(c2)nnn3CC)no1 (stereo unspecified) | -4.092%
FC(F)(F)c1ccccc1CN1CCOC[C@H](Oc2cccnc2)C1 | -13.87%
O=C(c1ccc(-n2cccn2)nc1)N1CCC(c2ccn[nH]2)C1 (stereo unspecified) | 151%
CCc1ccc(S(=O)(=O)Nc2cc(OC)c(OC)cc2C(=O)O)s1 | -0.559%
Cc1ccc(-c2noc([C@@H]3C[C@H](NC(=O)CC(C)(C)C)CN3C)n2)cc1 | -9.06%
CC(C)COc1cncc(NCC(O)c2ccco2)n1 (stereo unspecified) | 9.809%
